Screening results (PubChem BioAssay)
Hits are enriched below; roughly 6.8% of the tested compounds scored in any of these assays.
Spn MK inh = S. pneumoniae mevalonate kinase inhibition; purified MK, PK/LDH-coupled NADH absorbance 340 nm; inhibition, % at 10 µM; hit rate 0.48% among 65,000; AID 555;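 active means ranked among the strongest by inhibition in the single 10 µM screen, a fixed top-ranked set picked for dose follow-up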
Fluor 339 460 = intrinsic fluorescence of library compounds, ex339/em460 – biochemical, MLSMR library, data from DPM-DC assay, artefact control, profiling panel; compound autofluorescence, ex339/em460 nm, NADH buffer; active compounds read high; 1 = no-compound wells, NADH background; fluorescence fold increase at 10 µM; hit rate 5.5% among 65,000; AID 709;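 active means at 10 µM, mean starting fluorescence two-fold or more over control wells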;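 further: signal is the first read of a kinetic run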
A340 absorber = compounds absorbing at 340 nm; compound absorbance at 340 nm, fold over control; fold change at 10 µM; 65,000 tested, under 10 active;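 active means at 10 µM dose, initial 340 nm absorbance at least 2 fold that of control wells; inactive means change under 2 fold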;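 further: initial absorbance extrapolated from kinetic A340 decline of NADH oxidation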
PMK inhibit = blocks S. pneumoniae phosphomevalonate kinase | purified PMK, PK/LDH-coupled NADH absorbance 340 nm | inhibition, % at 10 µM | hit rate 0.49% among 65,000 | AID 539;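 active means top-ranked compounds by inhibition in the single 10 µM screen, taking a fixed number of the strongest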
NADH enzymes = blocks coupling enzymes of NAD/NADH assays; IC50, µM (titrated, usually from 10 µM); hit rate 0.02% among 65,000; AID 774; coupled PK/LDH NADH assays, four targets;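 active means single-dose screening hits from any of four coupled enzyme assays that gave an IC50 when retested across doses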;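 further: the DPM-DC format reads NADH fluorescence rather than 340 nm absorbance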
Spn DPM-DC inh = blocks S. pneumoniae diphosphomevalonate decarboxylase; hit rate 0.49% among 65,000; purified DPM-DC, PK/LDH coupled NADH fluorescence; calls only at 10 µM;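 active means the 320 compounds with the highest percent inhibition in the single-dose primary screen, excluding strongly autofluorescent ones, cut at about 32% in these data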;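 further: kinetic rate of NADH fluorescence loss reporting ADP formed by the decarboxylase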
Each line names hits and unclear results; the compound was inactive in the other large screens; [ ] = another dose, or the depositor's remark.

CCCCn1c(SCC(=O)Nc2cc(C)on2)nc2ccccc2c1=O	none
Cc1c(OCc2ccc(C(=O)O)o2)ccc2c3c(c(=O)oc12)CCC3	Fluor 339 460 2.15 (not shown: Spn DPM-DC inh)
CCCCCC(=O)Nc1ccc2oc(-c3cccnc3)nc2c1	Fluor 339 460 3.7 (not shown: Spn DPM-DC inh)
CCOC(=O)N1CCN(S(=O)(=O)c2cccc3cccnc23)CC1	none
c1ccc2c(c1)NC(c1ccncc1)n1c-2nc2ccccc21 (centres undefined)	none
Cc1cc(N2CCOCC2)n2nc(C)c(-c3ccccc3)c2n1	none
COC(=O)C1=CN(C)C=C(C(=O)OC)C1c1ccsc1	Fluor 339 460 2.2 (not shown: Spn DPM-DC inh)
O=C(NC1CCCCC1)N(Cc1cc2cc3c(cc2[nH]c1=O)OCCO3)CC1CCCO1 (centres undefined)	Fluor 339 460 4.47 (not shown: Spn DPM-DC inh)
COC(=O)C1(C)Nc2ccccc2C(=O)N1c1ccccc1OC (centres undefined)	Fluor 339 460 2.1 (not shown: Spn DPM-DC inh)
Cc1ccc2c(c1)c1c(n2CC(O)CN2C(=O)CNC2=O)C(=O)CCC1 (centres undefined)	Fluor 339 460 2 (not shown: Spn DPM-DC inh)
c1csc(-c2csc3ncnc(NCCCN4CCOCC4)c23)c1	none
Cc1ccnc(N2CCC(C(=O)Nc3ccc(Oc4ccccc4)cc3)CC2)n1	PMK inhibit 29
O=C(NCCCN1CCOCC1)c1c(O)c2ccccc2[nH]c1=O	none
O=C(COc1ccc2c3c(c(=O)oc2c1)CCC3)c1ccc2c(c1)OCO2	none
Cc1cc(N2CCN(C3CCCC3)CC2)n2nc(C)c(-c3ccccc3)c2n1	Spn DPM-DC inh active
COCCCn1c(-c2ccc(OC)cc2)nc2nc3ccccc3nc21	Fluor 339 460 3.99 (not shown: Spn DPM-DC inh)
Cc1ccccc1C(=O)NCc1ccncc1	none
CC1(C)CC2CC(C)(CN2C(=O)COC(=O)Cn2[nH]c(=O)c3ccccc3c2=O)C1 (centres undefined)	none
O=C(CSc1nc2sc3c(c2c(=O)n1-c1ccccc1)CCCC3)NCc1ccco1	none
NC(=O)c1nc(C2CCCCC2)nc2c1[nH]c(=O)n2-c1ccc(F)cc1	Fluor 339 460 2.1 (not shown: Spn DPM-DC inh)
Clc1ccc2c(c1)[C@H]1OCC[C@H]1[C@@H](c1ccco1)N2	Fluor 339 460 2.3, Spn DPM-DC inh active[fluoresces]
COCCCn1c2nc3ccccc3nc2c2c(=O)n(Cc3ccccc3Cl)cnc21	Fluor 339 460 2.9
N#Cc1ccc(CN2CCN(C(=O)c3ccccc3)CC2)c(Cl)c1	none
Cc1cccn2c(=O)c(C=Nc3ccc(Cl)cc3)c(NCCO)nc12	Fluor 339 460 2.72
COC(=O)C1=C2SC(C)C(=O)N2C(N)=C(C#N)C1c1ccc(OC)c(OC)c1 (centres undefined)	none
CCOC(=O)CCc1c(C)nc2cc(-c3ccc(F)cc3)[nH]n2c1=O	none
CCCCNc1nc2c(c(=O)n(C)c(=O)n2C)n1CCC	PMK inhibit 26.0
CCOc1ccc(N2C(=O)C3CCCN3C2=O)cc1 (centres undefined)	none
O=C(Nc1ccc2c(c1)OCCO2)c1ccc(S(=O)(=O)N2CCCCC2)cc1	none
COC(=O)C(C)Oc1ccc2c3c(c(=O)oc2c1)CCCCC3 (centres undefined)	Fluor 339 460 3 (not shown: Spn DPM-DC inh)
CCOC(=O)C1CCCN(C(=O)c2cc3c(=O)n(C)c4ccccc4c3n2C)C1 (centres undefined)	none
OCC1CCCN(Cc2ccc(-c3ccccc3)cc2)C1 (centres undefined)	Spn MK inh 41
Brc1ccc(-c2nc3ccccc3s2)s1	Fluor 339 460 2.2
CC(=O)Nc1ccc2oc(-c3cc(F)c(F)cc3Cl)nc2c1	Fluor 339 460 3.8 (not shown: Spn DPM-DC inh)
CCN(CC)C(=O)c1sc2nc(-c3ccccn3)[nH]c(=O)c2c1C	Fluor 339 460 3.4, Spn DPM-DC inh active
CC(=O)Nc1ccc(S(=O)(=O)NCc2ccc(C(=O)NCc3ccc4c(c3)OCO4)cc2)cc1	none
O=C(CSc1nnnn1-c1ccc2c(c1)OCCO2)OC1CCCCC1	none
CCOC(=O)c1c(C)n(C)c2ccc(O)c(CN3CCC(C)CC3)c12	Spn MK inh 48.0
CCOC(=O)c1[nH]c2ccc(C)cc2c1NC(=O)CN1CCCCC1	none
O=C(Cc1ccc(Cl)cc1)Nc1ccc2oc(-c3ccncc3)nc2c1	Fluor 339 460 3.6 (not shown: Spn DPM-DC inh)
C#CCOc1ccc2c(C)cc(=O)oc2c1	Fluor 339 460 3.9 (not shown: Spn DPM-DC inh)
N#CC1=C(N)N(c2ccccc2)C(c2ccco2)C1(C#N)C#N (centres undefined)	Fluor 339 460 2.2 (not shown: Spn DPM-DC inh)
COc1ccc(-c2c(C)oc3c(CN4CCN(C)CC4)c(O)ccc3c2=O)cc1	Fluor 339 460 2.2 (not shown: Spn DPM-DC inh)
O=C(Nc1ccc(-c2nc3cccnc3s2)cc1)c1ccc(Br)o1	Fluor 339 460 2.2 (not shown: Spn DPM-DC inh)
CC(C)NC(=O)CCNS(=O)(=O)c1ccc(Br)cc1	none
CCOC(=O)C1CCN(C(=O)Cc2ccc(OC)c(OC)c2)CC1	none
CC(C)CC1NC2(C(=O)N(C)c3ccccc32)C2C(=O)N(C(C)C)C(=O)C12 (centres undefined)	none
Cc1ccc(-c2cnc(-c3ccncc3)o2)cc1	Fluor 339 460 2.17 (not shown: Spn DPM-DC inh)
COc1cccc(OC)c1-c1nn2c(-c3cc(-c4ccccc4)n[nH]3)nnc2s1	PMK inhibit 26, NADH enzymes 46µM
CCCCn1c(SCC(=O)Nc2cc(NC(=O)c3ccco3)ccc2C)nc2ccccc2c1=O	none
Cc1ccnc(SCCn2c(N3CCC(C)CC3)nc3c2c(=O)n(C)c(=O)n3C)n1	none
CCCC(=O)Nc1cc(OC)c(OC)cc1C(=O)O	none
CC(=O)Oc1ccc2cc(-c3nc4ccccc4n3C)c(=O)oc2c1	Fluor 339 460 2.1 (not shown: Spn DPM-DC inh)
COc1ccc2cc3cc(C(=O)N4CCN(Cc5ccc6c(c5)OCO6)CC4)oc3nc2c1	Fluor 339 460 5 (not shown: Spn DPM-DC inh)
COCCn1nnnc1C(C(C)C)N(Cc1cccnc1)Cc1cc2cc(OC)ccc2[nH]c1=O (centres undefined)	Fluor 339 460 2.4
O=C1Nc2ccc(S(=O)(=O)NCCC3=CCCCC3)c3cccc1c23	Fluor 339 460 3.6 (not shown: Spn DPM-DC inh)
CCN(CC)c1ccc(/C=N/n2c(=S)[nH]nc(C)c2=O)cc1	NADH enzymes 39.5µM, Spn DPM-DC inh active
CC(NC(=O)CSc1nc2ccccc2c(=O)n1CCCO)c1ccccc1 (centres undefined)	none
O=C1c2ccccc2-c2c1nc1c([n+]2[O-])CCCC1	none
O=C(CCc1nc(-c2ccccc2F)no1)NCCc1ccccc1Cl	none
CCOC(=O)c1nn(-c2ccccc2)c(=O)c2c(N)scc12	none
O=C(O)c1nc2ccccc2nc1C(=O)O	none (no result: Spn MK inh)
COc1ccc(CNC(=O)C(C)N(Cc2ccco2)C(=O)c2snc(C(N)=O)c2N)cc1 (centres undefined)	Fluor 339 460 2.2
COc1ccc(OC)c(C2N(c3ccc(Cl)cc3)C(=O)C3CCCN32)c1 (centres undefined)	none
O=c1oc2cc(O)ccc2c2oc3cc(O)ccc3c12	Fluor 339 460 2.4 (not shown: Spn DPM-DC inh)
O=C1CN(C(=O)COC(=O)C2=COCCO2)c2ccccc2N1	Spn MK inh 56
Oc1ccccc1C1=Nc2ncnn2C(c2ccccc2)C1 (centres undefined)	none
N=c1c(C(=O)NC2CCCCC2)cc2c(=O)n3ccccc3nc2n1CCN1CCOCC1	Fluor 339 460 3.9 (not shown: Spn DPM-DC inh)
CCOc1cccc(C(=O)Nc2cccc(-c3nnc(-c4ccccc4)o3)c2)c1	none
COC(=O)Cn1c(=NC(=O)CSCC(=O)NC2CCCCC2)sc2cc(OC)ccc21	Fluor 339 460 2.1 (not shown: Spn DPM-DC inh)
CN(C)CCNc1nc2c(c(=O)[nH]c(=O)n2C)n1CC(O)COc1ccc(Cl)cc1Cl (centres undefined)	none
